Source: PubChem (several laboratories)
Only some compounds are listed: those with a hit (about 3% of all), similar ones and a draw of the others.
ROMK primary – modulators of human ROMK potassium channel. P48048. Tet-inducible ROMK, thallium flux fluorescence; actives lie on both sides. B-score at 10 µM. 130,000 compounds, 2% hits;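 active = signal ratio slope over the read window, or its plate-corrected B-score, at least 3 SD from the plate mean, either direction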;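 also: B-score of the F/F0 ratio slope over 7 to 12 s after thallium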
Target sequence (P48048 whole entry, looked up): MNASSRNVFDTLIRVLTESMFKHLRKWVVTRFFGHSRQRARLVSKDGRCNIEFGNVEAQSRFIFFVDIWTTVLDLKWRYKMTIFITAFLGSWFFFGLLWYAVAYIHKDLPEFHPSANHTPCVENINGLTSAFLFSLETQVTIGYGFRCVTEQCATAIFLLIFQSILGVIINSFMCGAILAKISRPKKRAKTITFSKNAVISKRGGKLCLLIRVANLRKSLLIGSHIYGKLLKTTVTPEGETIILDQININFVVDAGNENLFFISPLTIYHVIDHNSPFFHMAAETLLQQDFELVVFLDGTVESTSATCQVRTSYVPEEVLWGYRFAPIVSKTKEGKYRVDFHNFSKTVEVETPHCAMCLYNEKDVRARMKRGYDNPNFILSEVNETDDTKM
L929 necroptosis – L929 zVAD cell death inhibition; L929 zVAD necroptosis rescue, ATP luminescence, 24 h; with zVAD 60 µM; viability rescue, % at 10 µM; 220,000 compounds, 0.38% hits;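 active = activation, scaled between plate controls, above about 75%, limit read from the data; inactive = activation under that limit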
TNF death inh – inhibitors of TNF-alpha induced necroptosis in Jurkat FADD-/- cells | Jurkat FADD-/- TNF necroptosis rescue, ATP luminescence, 24 h; 0 = TNF only, 100 = no-TNF cells | activation (protection from cell death), % at 10 µM | 220,000 compounds, 0.068% hits;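 active = activation, meaning protection from cell death, of at least 50% relative to plate controls; inactive = activation below 50%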;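 also: necroptosis triggered by 40 ng/mL TNF-alpha added together with compound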
HMGR II inh – E. faecalis class II HMG-CoA reductase inhibition; inhibition, % at 10 µM; purified E. faecalis HMGR, NADPH absorbance 340 nm kinetic; AID 1066; 190,000 compounds, 0.41% hits;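 active = inhibition above a set limit, the median over all tested compounds plus 3 SD, cut at about 9.5% in these data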;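 also: enzyme runs in reverse so mevalonate oxidation gives rising NADPH absorbance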
14-3-3 Bad PPI – disrupts binding of bovine 14-3-3 zeta to phospho-Bad peptide. P63103. TR-FRET 14-3-3zeta/Dy647-pBad peptide displacement, 1 h. inhibition, % at 21.7 µM. 220,000 compounds, 0.71% hits. AID 781;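 active = inhibition above about 70%, limit read from the data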
Target sequence (P63103 whole entry, looked up): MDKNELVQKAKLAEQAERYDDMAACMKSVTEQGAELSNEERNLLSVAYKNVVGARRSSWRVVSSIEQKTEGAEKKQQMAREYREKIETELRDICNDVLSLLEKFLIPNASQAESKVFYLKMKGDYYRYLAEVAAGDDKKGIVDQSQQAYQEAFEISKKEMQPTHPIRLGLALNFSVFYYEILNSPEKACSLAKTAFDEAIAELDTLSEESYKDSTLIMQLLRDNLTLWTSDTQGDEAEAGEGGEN
Calpain2 inh – inhibitors of pig calpain II | purified calpain II, fluorogenic peptide substrate, 30 min | inhibition, % at 16 µM | 220,000 compounds, 0.37% hits | AID 1236;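 active = inhibition above about 50%, limit read from the data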
A number is an active result; 0 = inactive; - = not tested or not shown; [ ] = another dose, or the depositor's remark.

SMILES	ROMK primary	L929 necroptosis	TNF death inh	HMGR II inh	14-3-3 Bad PPI	Calpain2 inh
CN(Cc1ccccc1)C(=S)Nc1cccnc1	0	0	0	0	0	0
CS(=O)(=O)Nc1ccccc1C(=O)Nc1cccc(Cl)c1	-	0	0	0	77	0
CCOC(=O)N1CCN(Cc2ccc(F)cc2F)CC1	-	0	0	0	91	0
COc1cccc(-c2nn[nH]n2)c1O	0	0	0	0	0	0
CCOC(=O)C1=C(C)Nc2ccccc2N=C1NC(=O)C(CC)c1ccccc1 (centres undefined)	-	0	0	0	0	0
CCc1ccc(NC(=O)C(=O)NCCN2CCN(S(C)(=O)=O)CC2)cc1	0	0	0	11	0	0
CCOc1ccc(-n2c(SCC(=O)N3CCc4ccccc43)nnc2-c2c[nH]c3ccccc23)cc1	0	-	0	0	93.1	0
O=C(C1CCCN(S(=O)(=O)c2cccc3nsnc23)C1)N1CC=C(c2ccccc2)CC1 (centres undefined)	-4.3	0	0	0	0	0
CCN(CC)CCNC(=O)C(=O)NCC1OCCN1C(=O)c1ccc2c(c1)OCO2 (centres undefined)	-	0	0	19	0	0
C=C(C)CNC(=S)N/N=C/c1c(F)cccc1F	0	0	0	0	0	57
Fc1ccc(-n2c(CN3CCCCC3)n[nH]c2=S)cc1	0	0	0	0	0	0
CC(C)=CCN1CCN(Cc2cnc(-c3ccccc3)s2)CC1CCO (centres undefined)	0	0	0	0	0	0
COc1ccccc1N=c1scc(-c2ccc3c(c2)NC(=O)CO3)n1CC1CCCO1 (centres undefined)	0	0	0	0	0	0
Cc1ccc(S(=O)(=O)CCCS(=O)(=O)c2ccc(C)cc2)cc1	-	0	0	11	0	0
O=C1c2cccc3cccc(c23)C(=O)N1CCN1CCN(C(=S)Nc2ccccc2)CC1	-	0	0	0	0	0
CCOC(=O)CC(=O)CSc1ncnc2c1nnn2-c1ccc(OC)cc1	0	0	0	0	0	0
O=c1/c(=C/c2ccc([N+](=O)[O-])cc2)sc2n1CCCN=2	-	0	0	0	79.5	0
CCCCn1c(=O)[nH]c(=O)c2c1nc(-c1ccccc1F)n2Cc1ccccc1OC	-	0	0	0	0	0
COc1ccc(C)cc1NC(=O)CSc1nnc(CC(=O)Nc2ccccc2C)n1C	0	0	0	0	0	0
COc1ccc(/C=N/Nc2nccnc2Cl)c(OC)c1	0	0	0	18	0	0
CCOC(=O)c1oc2nc3c(cc2c1N)CCCC3	-	0	0	-	0	0
O=C(c1cc(COc2c(F)cccc2F)on1)N1CCC(c2ccccc2Cl)C1 (centres undefined)	0	0	0	0	0	55
CN(Cc1nc(-c2cnccn2)no1)C1CC(C)(C)NC(C)(C)C1	0	0	0	18	0	0
O=C(Nc1cccc2oc(=O)ccc12)c1ccc([N+](=O)[O-])cc1[N+](=O)[O-]	0	0	0	0	0	63.5
N#Cc1nc(-c2ccco2)oc1NCCCn1ccnc1	0	0	0	0	0	0
SMILES	ROMK primary	L929 necroptosis	TNF death inh	HMGR II inh	14-3-3 Bad PPI	Calpain2 inh
COc1ccc(C)cc1NC(=O)c1ccccc1NS(=O)(=O)c1ccc(Cl)s1	-3.72	0	0	0	0	0
Cc1cccc(NC(=O)c2cc3cc([N+](=O)[O-])ccc3s2)n1	0	0	0	0	89	0
C=CCOc1ccccc1CNCCc1ccc(S(N)(=O)=O)cc1	0	0	0	0	0	0
CCCCCc1ccc(OCCCC[n+]2cccc(C)c2)c(CCCCC)c1	0	0	0	0	0	0
N#CC(C#N)=Cc1cc2ccccc2nc1N1CCOCC1	-	0	0	14.0	0	0
COCCNC(=S)N/N=C(\C)c1cccc([N+](=O)[O-])c1	0	0	0	0	0	0
c1ccc(N2CCN(c3ncnc4scc(-c5cccs5)c34)CC2)cc1	-	0	0	0	0	54
Cc1nc(CN2CCCCC2)cc(=O)[nH]1	0	0	0	0	0	0
CCCNC(=S)NC1CC2CCC(C1)N2Cc1ccccc1 (centres undefined)	-	0	0	0	0	0
C=CCNC(=O)Nc1ccc(Cl)cn1	0	-	0	0	0	0
CC(/C=N\Nc1nnc2c(n1)[nH]c1c(C)cccc12)=C\c1ccco1	-	0	0	13.1	0	0
CCOC(=O)C(CC)n1cnc2c(nnn2-c2ccc(C)cc2)c1=O (centres undefined)	-	0	0	0	0	0
COc1cc(S(=O)(=O)Nc2ccc3cn[nH]c3c2)ccc1Cl	0	0	0	12	0	0
COc1ccc(CNC(=O)CCC(=O)N2CCN(S(=O)(=O)c3ccc(Cl)cc3)CC2)cc1	0	0	0	0	0	0
CC1CCC(C(C)C)C(OCC(O)CNC(C)c2ccccc2)C1 (centres undefined)	0	0	0	0	0	0
O=C1N/C(=N\N=C\c2ccc3ncccc3c2)SC1Cc1ccc(SC(F)F)cc1 (centres undefined)	0	0	0	0	0	0
COc1ccc(CCNC(=O)c2ccccc2Cl)cc1OC	0	0	0	18	0	0
COC(=O)COc1cccc(-n2cnnn2)c1	-	0	0	0	0	0
Cc1ccc(OCC(=O)c2c(O)c3ccccc3oc2=O)cc1C	-	0	0	0	74	0
Cc1ccc(CNC(=O)[C@H](C)[C@H]2C[C@]2(C)[C@H](NC(=O)OCc2ccccc2)c2ccccc2)o1	0	0	0	0	0	0
CC1=C(C(=O)OC2CCCC2)C(c2ccc(C)o2)C2=C(CC(c3cccs3)CC2=O)N1 (centres undefined)	-	0	0	0	0	0
C=CCn1c(COc2ccccc2)nnc1SC(C)C(=O)N/N=C/c1cc(Cl)ccc1O (centres undefined)	0	0	0	0	0	0
O=C(Nc1ccc(S(=O)(=O)Nc2ncccn2)cc1)c1ccc2ncsc2c1	-	0	0	-	81	0
O=C(Nc1ccc(S(=O)(=O)Nc2nccs2)cc1)c1cccc(N2C(=O)c3ccccc3C2=O)c1	0	0	0	0	0	0
O=c1[nH]ncc2c3ccccc3n(Cc3cccc(Cl)c3)c12	0	0	0	16	0	0
SMILES	ROMK primary	L929 necroptosis	TNF death inh	HMGR II inh	14-3-3 Bad PPI	Calpain2 inh
O=C1C(=Cc2cccn2-c2ccccc2)C(=O)c2ccccc21	0	-	0	0	82[fluorescence artefact?]	0
CCSc1nnc(NC(=O)C(C)(C(F)(F)F)C(F)(F)F)s1	0	0	0	0	0	0
O=C(c1ccco1)N(Cc1cccc([N+](=O)[O-])c1)c1ccc(Br)cc1	0	0	0	0	0	52
COc1cc(NC(=O)COc2ccccc2[N+](=O)[O-])ccc1NC(=O)c1cccs1	0	0	0	0	74	0
Cc1ccc(NC(=O)c2ccc(C(C)(C)C)cc2)cc1-n1cnnn1	-	0	0	0	0	62.1
CCc1nn(C(C)C(=O)NCCc2ccc(OC)c(OC)c2)c(=O)c2cc3occc3n12 (centres undefined)	-	0	0	0	89	0
